Compound activity from PubChem BioAssay.
Most compounds without a hit are left out; they make up all but 7.1% or so of the library.
IL-1B inflam inh: qHTS for Inhibitors of Inflammasome Signaling: IL-1-beta AlphaLISA Primary Screen; 360,000 compounds, 4.7% hits; THP-1 LPS/ATP IL-1B secretion, AlphaLISA, 16 h; stronger effect = lower value; activity change, % at 57.5 µM; in the data active = activity change below about -50%; inconclusive = mostly about -30% to -49%
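Secreted IL-1B measured by AlphaLISA bead assay after 16 h compound exposure of THP-1 cells; compounds (final up to 57.5 uM) added 1 h before LPS (250 ng/mL) and ATP (1.25 mM) stimulation; lower signal means less secretion.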
MCF10A rerep: A quantitative high throughput screen for small molecules that induce DNA re-replication in MCF 10a normal breast cells | MCF 10A DNA re-replication, Hoechst nuclear intensity, 48 h | Potency, µM (top dose mostly 46.1 µM), usual class: activators | 350,000 compounds, 2.9% hits; note: nearly all actives have a fitted effect of over 50% in size
ATXN2 expr inh: Primary qHTS for Inhibitors of ATXN expression; HEK-293 ATXN2-luciferase reporter, luminescence, 24 h; Potency, µM (titrated, usually from 57 µM), actives largely listed as inhibitors; 360,000 compounds, 0.72% hits; note: nearly all actives have a fitted effect of over 55% in size
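qHTS (up to 57 uM final) was run with 24 h compound exposure of reporter cells at 37 °C. Each well was multiplexed: SteadyGlo luminescence measured ATXN2-luciferase expression after a fluorogenic Gly-Phe-AFC viability readout (25 uM final).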
PINK1 expr mod: A Quantitative High throughput Screen to Identify Chemical Modulators of PINK1 Expression. PINK1 immunofluorescence, high-content cytometry, 24 h. 410,000 compounds, 0.2% hits. Potency, µM (series often up to 76.6 µM), actives largely listed as activators; active = well fitted activation curve with a large enough effect; inconclusive = small, poorly fitted or top-dose-only effect; cell line not stated here; note: nearly all actives have a fitted effect of over 65% in size
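Stable cell line, 250 cells/well, 12 h attachment; compounds pinned at 5 concentrations, 24 h; CCCP control. Fixed with nuclear dye, primary antibodies 12 h at 10 degrees C, secondary plus cell stain; laser-scanning cytometer read.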
SW480 rereplic: A quantitative high throughput screen for small molecules that induce DNA re-replication in SW480 colon adenocarcinoma cells; SW480 DNA re-replication, Hoechst DNA content imaging, 48 h; Potency, µM (top dose mostly 46.1 µM), usual class: activators; 340,000 compounds, 1.8% hits; note: nearly all actives have a fitted effect of over 55% in size
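SW480 cells exposed to compounds for 48 hr at 37 C, 5% CO2, then Hoechst-stained 40 min. Nuclear DNA content imaged by fluorescence scanning (405 nm excitation, 500-530 nm emission); re-replication scored as increased high-intensity nuclei.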
ATXN viability: Viability Counterscreen for Primary qHTS for Inhibitors of ATXN expression | 400,000 compounds, 0.49% hits | Potency, µM (doses to about 56.7 µM), most hits filed as cytotoxic | AID 651635, 2014 | S2 cells (HEK-293 line with an ATXN2-luciferase reporter) viability, CellTiter-Fluor protease fluorescence, 24 h; note: nearly all actives have a fitted effect of over 40% in size
Large screens that a line does not name were inactive. Unless noted, calls come from the whole dose curve; as a rule, active = well fitted curve in the direction sought with a large enough effect; inconclusive = small, poorly fitted or top-dose-only effect, or another doubt; inactive = no such curve, though single readings can be large; an effect the other way counts as inactive or inconclusive.

COc1ccc(Cl)cc1NC(=O)CN(C)C(=O)CCC(=O)c1cc(C)sc1C	IL-1B inflam inh -53
Cc1cccc(C(=O)N2CCC(c3nc(-c4ccc(S(=O)(=O)N5CCOCC5)cc4)no3)CC2)c1	IL-1B inflam inh -52.7, ATXN viability inconclusive
CC1(C)S[C@@H]2[C@H](NC(=O)[C@H](N)c3ccccc3)C(=O)N2[C@H]1C(=O)OC1OC(=O)c2ccccc21 (some centres not stated)	IL-1B inflam inh -56
CC(C)(c1ccccc1)c1ccc(OCCN2CCOCC2)cc1	MCF10A rerep inconclusive (no result: ATXN2 expr inh)
Oc1ccc(O)c(Cc2nc3ccccc3s2)c1	IL-1B inflam inh -55, MCF10A rerep inconclusive, SW480 rereplic inconclusive
CCc1ccc2oc(-c3cc(NC(=O)C(C)C)cc(C)c3O)nc2c1	none (no result: IL-1B inflam inh, MCF10A rerep, SW480 rereplic)
Cn1nc(C(F)(F)F)c2cc(NC(=O)OCc3ccc(C(C)(C)C)cc3)sc21	IL-1B inflam inh -87, MCF10A rerep 15µM, PINK1 expr mod inconclusive
CN(C)CCNC(=O)c1cccc(-c2cnc3c(NC=O)cc(-c4ccc(F)cc4)cn23)c1	none (no result: MCF10A rerep, SW480 rereplic, ATXN viability)
CSc1cc(-c2ccccc2)n(Cc2ccccc2Cl)c(=O)c1C#N	MCF10A rerep 3.7µM, SW480 rereplic 6.5µM, ATXN viability inconclusive
CC(=O)C1=C(C)NC(SCC(=O)Nc2nccs2)=C(C#N)C1c1ccccc1Cl (configuration not stated)	IL-1B inflam inh inconclusive, MCF10A rerep 1.8µM, SW480 rereplic 6.5µM
O=C(NCCc1ccc(Cl)cc1)c1ccc(CS(=O)(=O)Cc2ccc(Cl)cc2)o1	none (no result: IL-1B inflam inh, MCF10A rerep, ATXN2 expr inh, SW480 rereplic, ATXN viability)
O=C(CSc1nc2c([nH]c3ccccc32)c(=O)n1-c1ccccc1)N1CCc2ccccc21	none (no result: IL-1B inflam inh, MCF10A rerep, ATXN2 expr inh, SW480 rereplic, ATXN viability)
COC(=O)[C@@H]1CCCN1Cc1ccc2c(c1)CN(Cc1cccn1-c1ncccn1)CCO2	none (no result: IL-1B inflam inh, MCF10A rerep, ATXN2 expr inh, SW480 rereplic)
CCN(C(=O)c1oc2ccc(S(=O)(=O)N3CCCCCC3)cc2c1C)c1ccccc1	ATXN2 expr inh inconclusive, ATXN viability inconclusive (no result: IL-1B inflam inh, MCF10A rerep, SW480 rereplic)
CCCNC(=O)Cn1c(=O)/c(=C/c2ccc(-c3ccc([N+](=O)[O-])cc3)o2)s/c1=C\C(=O)C(C)(C)C	MCF10A rerep 18µM, SW480 rereplic 7.3µM
Cc1ccc(NS(=O)(=O)c2ccc(C(=O)NC3CCN(Cc4ccccc4)CC3)cc2)cc1	IL-1B inflam inh -93, SW480 rereplic 18µM
Cc1ccc(NC(=O)c2cc(S(=O)(=O)N3CCOCC3)cs2)cc1	none
CC(C)Cc1ccc(C(C)C(N)=NCCc2ccccc2)cc1 (configuration not stated)	IL-1B inflam inh -91.0, MCF10A rerep inconclusive, ATXN2 expr inh inconclusive, SW480 rereplic 6.51µM, ATXN viability inconclusive
CCN(CC)S(=O)(=O)c1ccc2c(c1)C(=NO)c1cc(S(=O)(=O)N(CC)CC)ccc1-2	MCF10A rerep 8.2µM, ATXN2 expr inh inconclusive, SW480 rereplic inconclusive, ATXN viability inconclusive
Cc1nc2cccnc2n1C1CCN(S(=O)(=O)c2ccc(C(C)C)cc2)CC1	none (no result: IL-1B inflam inh, MCF10A rerep, SW480 rereplic)
Cc1cc(Cl)c2oc(C(=O)N3CCN(c4cnccn4)CC3)c(C)c2c1	ATXN viability inconclusive (no result: MCF10A rerep, ATXN2 expr inh, SW480 rereplic)
Cc1ccc(C(=O)CCNc2ccccc2)o1	MCF10A rerep 7.08µM, SW480 rereplic inconclusive
Cc1cc(C(=O)NNc2ccc(F)cc2)no1	MCF10A rerep 13µM
O=C(c1ccc([N+](=O)[O-])cc1)N1CCN(Cc2ccccc2)CC1	none
Nc1ncnc2c1ncn2[C@@H]1O[C@@H](CO)[C@H](O)[C@H]1O	none (no result: IL-1B inflam inh, MCF10A rerep, PINK1 expr mod, SW480 rereplic)
Cc1ccc(C)c(NC(=O)CN2C(=O)c3cccc4cccc2c34)c1	none (no result: IL-1B inflam inh, MCF10A rerep, SW480 rereplic)
Cc1cc2ccccn2c1C(=O)c1ccc([N+](=O)[O-])o1	IL-1B inflam inh -99, MCF10A rerep inconclusive, ATXN2 expr inh inconclusive, PINK1 expr mod inconclusive, SW480 rereplic 21µM, ATXN viability inconclusive
COc1cccc(C(=O)NC(=S)Nc2ccc(N3CCCC3)cc2)c1	IL-1B inflam inh -57.4
COc1cc(C(=O)O/N=C2/C=CC(=O)C(C)=C2C)cc(OC)c1OC	MCF10A rerep 23µM, ATXN2 expr inh inconclusive, SW480 rereplic 16µM (no result: ATXN viability)
O=C(O)CCCN1C(=O)/C(=C/c2cn(-c3ccccc3)nc2-c2cccs2)SC1=S	MCF10A rerep inconclusive
Cc1cc(C)cc(NC(=O)CCc2nc3sc4c(c3c(=O)[nH]2)CCCC4)c1	MCF10A rerep inconclusive, ATXN2 expr inh 8.9µM, SW480 rereplic inconclusive, ATXN viability inconclusive
CC1=NOC(=O)/C1=C/c1ccc(O)cc1	MCF10A rerep inconclusive, SW480 rereplic inconclusive
CC1CCN(C(=O)c2ccc([N+](=O)[O-])o2)CC1	MCF10A rerep inconclusive, SW480 rereplic inconclusive
CC1=C(C(=O)Nc2cc3cn[nH]c3cc2F)C(c2ccc(C(F)(F)F)cc2)CC(=O)N1 (configuration not stated)	none (no result: IL-1B inflam inh, MCF10A rerep, PINK1 expr mod, SW480 rereplic, ATXN viability)
CCOC(=O)c1sc2nc(C(C)C)c3c(c2c1N)CC(C)(C)OC3	MCF10A rerep inconclusive, SW480 rereplic inconclusive
CCc1nc2cc(C(=O)NC3CCOC(C)(C)C3)cc(NC(=O)c3ccccc3OC)c2n1C (configuration not stated)	none (no result: IL-1B inflam inh, MCF10A rerep, ATXN2 expr inh, SW480 rereplic)
CC(C)c1ccc(NC(=O)CN2C(=O)COc3ccc(S(=O)(=O)N4CCCCCC4)cc32)cc1	none (no result: IL-1B inflam inh, MCF10A rerep, ATXN2 expr inh, SW480 rereplic, ATXN viability)
CCCOc1ccc(/C=C2/C(=O)ON=C2C)cc1OCC	MCF10A rerep inconclusive, SW480 rereplic inconclusive
